Measured values as given in the supplement of paper PMC8975748.
Structures can show the parent of a compound that is named as a salt.

Each molecule was assayed on Saccharomyces cerevisiae BY4741 SeMeCo community (assay: z-score of subpopulation abundance vs DMSO median, subpopulation auxotrophic for LUM; higher = larger share of this subpopulation than in DMSO controls). Settings: 10 µM; 24 h; SM minimal medium; subpopulation (auxotrophy): LUM.
Outline: (§1)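 Scoring was based on each subpopulation's abundance, expressed as a z-score against the vehicle-well median. A Saccharomyces cerevisiae BY4741 community with four plasmids, each restoring one auxotrophy and encoding a distinct fluorescent protein, was pre-grown overnight to OD600 1.0, diluted to 0.3, and added at 70 µl to 384-well plates acoustically predosed with library drugs (10 µM final). It then grew 24 h in minimal SM medium before paraformaldehyde fixation and automated confocal microscopy, with single-auxotroph fluorescent strains setting thresholds and autofluorescence correction.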

SMILES	z-score of subpopulation abundance
O=C(NCCN1CCOCC1)c1ccc(Cl)cc1	0.42
C=C[C@]1(C)C[C@@H](OC(=O)CSC(C)(C)CNC(=O)[C@H](N)C(C)C)[C@]2(C)[C@H](C)CC[C@]3(CCC(=O)[C@H]32)[C@@H](C)[C@@H]1O [Valnemulin HCl]	0.67
CN1CCN(CCCN2c3ccccc3Sc3ccc(C(F)(F)F)cc32)CC1 [Trifluoperazine 2HCl]	0
CCCCCCCCN=c1ccn(CCCCCCCCCCn2ccc(=NCCCCCCCC)cc2)cc1 [Octenidine Dihydrochloride]	13.8
CC1(C)S[C@@H]2[C@H](NC(=O)Cc3ccccc3)C(=O)N2[C@H]1C(=O)O [Penicillin G Sodium]	-0.52
Nc1ccc(S(=O)(=O)NC(=O)c2ccccc2)cc1 [Sulfabenzamide]	-0.19
COc1ccc(C(=O)NCc2ccc(OCCN(C)C)cc2)cc1OC [Itopride hydrochloride]	0.15
COc1ccc(-c2nc3cc(C4=NNC(=O)CC4C)ccc3[nH]2)cc1 (configuration not stated) [Pimobendan]	1.6
CC(C)N1CCN(c2ccc(OCC3COC(Cn4cncn4)(c4ccc(Cl)cc4Cl)O3)cc2)CC1 (configuration not stated) [Terconazole]	-0.86
COc1cc([C@@H]2c3cc4c(cc3[C@@H](O[C@@H]3O[C@@H]5CO[C@@H](c6cccs6)O[C@H]5[C@H](O)[C@H]3O)[C@H]3COC(=O)[C@H]23)OCO4)cc(OC)c1O [Teniposide]	1.42
N[C@@H](CCC(=O)O)C(=O)O [(S)-Glutamic acid]	-0.99
CC1(C)S[C@@H]2[C@H](NC(=O)Cc3ccccc3)C(=O)N2[C@H]1C(=O)O [Benzylpenicillin potassium]	0.72
CCC[C@@H]1C[C@@H](C(=O)N[C@@H]([C@H]2O[C@H](SC)[C@H](OP(=O)(O)O)[C@@H](O)[C@H]2O)[C@H](C)Cl)N(C)C1 [Clindamycin Phosphate]	-0.05
CN[C@@H]1[C@H](O[C@H]2[C@H](O[C@H]3[C@H](O)[C@@H](O)[C@H](N=C(N)N)[C@@H](O)[C@@H]3N=C(N)N)O[C@@H](C)[C@]2(O)C=O)O[C@@H](CO)[C@H](O)[C@H]1O [Streptomycin sulfate]	-0.33
O=c1[nH]cnc2c1ncn2[C@@H]1O[C@H](CO)[C@@H](O)[C@H]1O [Isoprinosine]	-0.5
C=C1c2cccc(O)c2C(O)=C2C(=O)[C@]3(O)C(O)=C(C(N)=O)C(=O)[C@@H](N(C)C)[C@@H]3[C@@H](O)[C@H]12 [Methacycline HCl]	-0.23
Nc1nc(=O)[nH]cc1F [Flucytosine]	4.96
CO[C@@H]1[C@@H](O[C@@H]2O[C@H](C)[C@@H](O[C@H]3C[C@@](C)(O)[C@@H](O)[C@H](C)O3)[C@H](N(C)C)[C@H]2O)[C@@H](CC=O)C[C@@H](C)[C@@H](O[C@H]2CC[C@H](N(C)C)[C@@H](C)O2)/C=C/C=C/C[C@@H](C)OC(=O)C[C@H]1OC(C)=O [Acetylspiramycin (ASPM)]	1.09
C[C@]12CC[C@@H]3c4ccc(OS(=O)(=O)O)cc4CC[C@H]3[C@@H]1CCC2=O [Estropipate]	-0.11
COc1ccnc(C[S+]([O-])c2nc3cc(-n4cccc4)ccc3[nH]2)c1C (configuration not stated) [Ilaprazole sodium]	0.43
CN1C[C@@H]2C[C@H]1CN2c1cc2c(cc1F)c(=O)c(C(=O)O)cn2C1CC1 [Danofloxacin Mesylate]	-0.46
c1ccc(-c2ccc(C(c3ccccc3)n3ccnc3)cc2)cc1 (configuration not stated) [Bifonazole]	0.94
CO/N=C(\C(=O)N[C@@H]1C(=O)N2C(C(=O)O)=CCS[C@H]12)c1csc(N)n1 [Ceftizoxime]	-0.44
C#C[C@]1(O)CC[C@H]2[C@@H]3CCC4=Cc5oncc5C[C@]4(C)[C@H]3CC[C@@]21C [Danazol]	0.22
Nc1c(Br)cc(Br)cc1CN[C@H]1CC[C@H](O)CC1 [Ambroxol HCl]	-1.08
O=C1c2c(O)ccc(O)c2C(=O)c2c(NCCNCCO)ccc(NCCNCCO)c21 [Mitoxantrone 2HCl]	-5.01
c1ccc2[nH]c(-c3cscn3)nc2c1 [Thiabendazole]	0.16
C[C@@H](O)[C@H]1C(=O)N2C(C(=O)[O-])=C(SC3Cn4cnc[n+]4C3)[C@H](C)[C@H]12 (some centres not stated) [Biapenem]	-0.49

The molecules below were run on Saccharomyces cerevisiae BY4741 SeMeCo community (assay: z-score of subpopulation abundance vs DMSO median, subpopulation auxotrophic for HLUM; higher = larger share of this subpopulation than in DMSO controls). Settings: 10 µM; 24 h; SM minimal medium; subpopulation (auxotrophy): HLUM.
Outline: as §1

SMILES	z-score of subpopulation abundance
O=C(NCCN1CCOCC1)c1ccc(Cl)cc1	0.73
C=C[C@]1(C)C[C@@H](OC(=O)CSC(C)(C)CNC(=O)[C@H](N)C(C)C)[C@]2(C)[C@H](C)CC[C@]3(CCC(=O)[C@H]32)[C@@H](C)[C@@H]1O [Valnemulin HCl]	0.48
CN1CCN(CCCN2c3ccccc3Sc3ccc(C(F)(F)F)cc32)CC1 [Trifluoperazine 2HCl]	-0.04
CCCCCCCCN=c1ccn(CCCCCCCCCCn2ccc(=NCCCCCCCC)cc2)cc1 [Octenidine Dihydrochloride]	58.5
CC1(C)S[C@@H]2[C@H](NC(=O)Cc3ccccc3)C(=O)N2[C@H]1C(=O)O [Penicillin G Sodium]	1.41
CC(C)[C@H]1CC[C@H](C(=O)N[C@H](Cc2ccccc2)C(=O)O)CC1 [Nateglinide]	0.69
COc1ccc(C(=O)NCc2ccc(OCCN(C)C)cc2)cc1OC [Itopride hydrochloride]	-0.16
COc1ccc(-c2nc3cc(C4=NNC(=O)CC4C)ccc3[nH]2)cc1 (configuration not stated) [Pimobendan]	1.6
CC(C)N1CCN(c2ccc(OCC3COC(Cn4cncn4)(c4ccc(Cl)cc4Cl)O3)cc2)CC1 (configuration not stated) [Terconazole]	-0.55
COc1cc([C@@H]2c3cc4c(cc3[C@@H](O[C@@H]3O[C@@H]5CO[C@@H](c6cccs6)O[C@H]5[C@H](O)[C@H]3O)[C@H]3COC(=O)[C@H]23)OCO4)cc(OC)c1O [Teniposide]	0.55
COc1ccc2c(c1)c(CC(=O)O)c(C)n2C(=O)c1ccc(Cl)cc1 [Indomethacin]	-0.35
N[C@@H](CCC(=O)O)C(=O)O [(S)-Glutamic acid]	0.06
NC(=O)c1cnccn1 [Pyrazinamide]	-0.48
Cc1nnc(NS(=O)(=O)c2ccc(N)cc2)s1 [Sulfamethizole]	-0.49
CCC[C@@H]1C[C@@H](C(=O)N[C@@H]([C@H]2O[C@H](SC)[C@H](OP(=O)(O)O)[C@@H](O)[C@H]2O)[C@H](C)Cl)N(C)C1 [Clindamycin Phosphate]	-0.47
CN[C@@H]1[C@H](O[C@H]2[C@H](O[C@H]3[C@H](O)[C@@H](O)[C@H](N=C(N)N)[C@@H](O)[C@@H]3N=C(N)N)O[C@@H](C)[C@]2(O)C=O)O[C@@H](CO)[C@H](O)[C@H]1O [Streptomycin sulfate]	-0.41
O=c1[nH]cnc2c1ncn2[C@@H]1O[C@H](CO)[C@@H](O)[C@H]1O [Isoprinosine]	-0.65

SMILES	z-score of subpopulation abundance
C=C1c2cccc(O)c2C(O)=C2C(=O)[C@]3(O)C(O)=C(C(N)=O)C(=O)[C@@H](N(C)C)[C@@H]3[C@@H](O)[C@H]12 [Methacycline HCl]	-0.19
COC(=O)C1=C(C)NC(C)=C(C(=O)OC)C1c1ccccc1[N+](=O)[O-] [Nifedipine]	1.1
Nc1ccc(S(=O)(=O)c2ccc(N)cc2)cc1 [Dapson]	0.06
NC(CO)(CO)CO [Trometamol]	-0.35
C[C@]1(COc2ccc(N3CCC(Oc4ccc(OC(F)(F)F)cc4)CC3)cc2)Cn2cc([N+](=O)[O-])nc2O1 [Delamanid]	0.08
Nc1nc(=O)[nH]cc1F [Flucytosine]	38.3
CO[C@@H]1[C@@H](O[C@@H]2O[C@H](C)[C@@H](O[C@H]3C[C@@](C)(O)[C@@H](O)[C@H](C)O3)[C@H](N(C)C)[C@H]2O)[C@@H](CC=O)C[C@@H](C)[C@@H](O[C@H]2CC[C@H](N(C)C)[C@@H](C)O2)/C=C/C=C/C[C@@H](C)OC(=O)C[C@H]1OC(C)=O [Acetylspiramycin (ASPM)]	1.07
COc1ccnc(C[S+]([O-])c2nc3cc(-n4cccc4)ccc3[nH]2)c1C (configuration not stated) [Ilaprazole sodium]	0.94
CN1C[C@@H]2C[C@H]1CN2c1cc2c(cc1F)c(=O)c(C(=O)O)cn2C1CC1 [Danofloxacin Mesylate]	-0.14
CO/N=C(\C(=O)N[C@@H]1C(=O)N2C(C(=O)O)=CCS[C@H]12)c1csc(N)n1 [Ceftizoxime]	-0.49
CN(C)[C@@H]1C(=O)C(C(N)=O)=C(O)[C@@]2(O)C(=O)C3=C(O)c4c(O)ccc(Cl)c4[C@@H](O)[C@H]3C[C@@H]12 [Demeclocycline HCl]	-0.17
C#C[C@]1(O)CC[C@H]2[C@@H]3CCC4=Cc5oncc5C[C@]4(C)[C@H]3CC[C@@]21C [Danazol]	-0.4
Nc1c(Br)cc(Br)cc1CN[C@H]1CC[C@H](O)CC1 [Ambroxol HCl]	-0.43
CCOC(=O)c1ccc(N)cc1 [Benzocaine]	-0.38
O=C1c2c(O)ccc(O)c2C(=O)c2c(NCCNCCO)ccc(NCCNCCO)c21 [Mitoxantrone 2HCl]	-2.13
c1ccc2[nH]c(-c3cscn3)nc2c1 [Thiabendazole]	-0.43
C[C@@H](O)[C@H]1C(=O)N2C(C(=O)[O-])=C(SC3Cn4cnc[n+]4C3)[C@H](C)[C@H]12 (some centres not stated) [Biapenem]	-0.81
